# Screens (PubChem)
# ELG1 genotox: qHTS screen for small molecules that induce genotoxicity in human embryonic kidney (HEK293T) cells expressing luciferase-tagged ELG1; 330,000 compounds, 1.3% hits; Potency, µM (highest dose often 46 µM), for the others: top-dose activity change, positive = activation, actives largely listed as activators; HEK293T ELG1-luciferase reporter, luminescence, 16 h; further: % of control where 0% means no effect; nearly all actives have a fitted effect of over 60% in size
#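 Cells (2,000/well) expressing the ELG1-luciferase fusion are dosed by pin tool and kept 16 hr at 37 °C, 5% CO2. Signal comes from ONE-Glo luciferase reagent after 30 min at room temperature.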
# ELG1 DNA repair: qHTS screen for small molecules that inhibit ELG1-dependent DNA repair in human embryonic kidney (HEK293T) cells expressing luciferase-tagged ELG1. HEK293T ELG1-luciferase reporter, luminescence, 16 h; DNA damage induced by 5-fluorouridine. Potency, µM (series often up to 46.1 µM), for the others: at the highest dose activity change, negative = inhibition, actives largely listed as inhibitors. 330,000 compounds, 2.3% hits; further: on the % scale 0 is the no-effect control and ±100 the full control effect; nearly all actives have a fitted effect of over 55% in size
#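 Overnight (16 hr) co-exposure of 2,000 cells/well to 5-fluorouridine and compound at 37 °C preceded detection. Luciferase was quantified via ONE-Glo luminescence; loss of signal denotes inhibition.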
# SMN2 splice enh: qHTS Assay for Enhancers of SMN2 Splice Variant Expression; HEK293 SMN2-luciferase splicing reporter, luminescence, 30-36 h; Potency, µM (series often up to 46.1 µM), inactives show at the highest dose activity change, positive = activation, hits mostly activators; 210,000 compounds, 2.8% hits; AID 1458, 2008; further: % of control where 0% means no effect; nearly all actives have a fitted effect of over 55% in size
#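 HEK293 cells carry an SMN2 minigene-luciferase reporter in which exon 7 inclusion puts luciferase in frame. Cells were seeded at 2000 cells/well, attached for 10-12 hours, then exposed to compounds for 30-36 hours at 37C before ONE-Glo luminescence.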
# FLuc modulator: qHTS profiling assay for firefly luciferase inhibitor/activator using purifed enzyme and Km concentrations of substrates (counterscreen for miR-21 project); AID 588342, 2011; 360,000 compounds, 6.9% hits; Potency, µM (top dose mostly 57.5 µM), for the others: at the top dose activity change, negative = inhibition, most hits filed as inhibitors; purified FLuc, Km substrates, luminescence inhibition; Luciferin 4-monooxygenase (Photinus pyralis), P08659;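 further: plate controls were vehicle for no effect and reference inhibitor for full effect; nearly all actives have a fitted effect of over 55% in size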
# Target sequence (P08659 whole entry, looked up): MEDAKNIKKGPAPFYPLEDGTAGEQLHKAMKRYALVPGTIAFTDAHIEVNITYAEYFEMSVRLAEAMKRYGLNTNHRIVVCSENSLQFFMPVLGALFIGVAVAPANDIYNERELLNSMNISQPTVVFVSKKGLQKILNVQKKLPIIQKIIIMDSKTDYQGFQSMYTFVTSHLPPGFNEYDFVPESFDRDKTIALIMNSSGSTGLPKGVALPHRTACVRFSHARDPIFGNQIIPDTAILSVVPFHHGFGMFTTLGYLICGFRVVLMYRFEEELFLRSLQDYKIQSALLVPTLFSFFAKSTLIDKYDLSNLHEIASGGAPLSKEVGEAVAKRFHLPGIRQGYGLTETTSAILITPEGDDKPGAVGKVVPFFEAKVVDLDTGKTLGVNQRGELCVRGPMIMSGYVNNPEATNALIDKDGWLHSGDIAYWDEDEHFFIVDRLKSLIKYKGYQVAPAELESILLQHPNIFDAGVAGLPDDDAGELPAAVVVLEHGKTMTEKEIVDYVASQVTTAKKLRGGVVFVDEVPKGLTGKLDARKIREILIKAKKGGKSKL
#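 Purified P. pyralis luciferase, 10 nM final, with Km-level 10 uM D-luciferin and 10 uM ATP in 50 mM Tris acetate pH 7.5, 10 mM Mg acetate, 0.01% Tween-20, 0.05% BSA; 6-point qHTS titration about 60 µM downward; luminescence read.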
# NPC1 promoter act: qHTS Assay for NPC1 Promoter Activators | Huh7 NPC1 promoter luciferase reporter, 24 h | Potency, µM (series often up to 9.22 µM), for the others: at the highest dose activation, most hits filed as activators | 320,000 compounds, 2.4% hits | AID 485313, 2010; further: % of control where 0% means no effect; nearly all actives have a fitted effect of over 60% in size
#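 Cells: Huh7 expressing luciferase under the NPC1 promoter, 1500/well. Seeded 2 h, compound added, incubated 24 h at 37 °C. Luciferase reagent, 10 min ambient, then luminescence.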
# Rab9 promoter act: qHTS Assay for Rab9 Promoter Activators. Huh7 Rab9 promoter-luciferase reporter, luminescence, 24 h. Potency, µM (top dose mostly 9.22 µM), for the others: top-dose activation, negative = inhibition, most hits filed as activators. 320,000 compounds, 2.8% hits. AID 485297, 2010; further: % of control where 0% means no effect; nearly all actives have a fitted effect of over 60% in size
#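 Measured in stably transfected Huh7 cells bearing a Rab9 promoter–luciferase construct: 24 h compound treatment at 37 °C, followed by luminescence detection.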
# The depositor's hits bear a star; u = inconclusive; x = no result given. Compounds with a hit are over-represented: about 9.2% of the library has one in this group of screens. The call rests on the fitted dose curve; in most records, active means well fitted curve in the direction sought with a large enough effect; inconclusive means small, poorly fitted or top-dose-only effect, or another doubt; inactive means no such curve, though single readings can be large; an effect the other way counts as inactive or inconclusive. Potency means the concentration at half of the fitted maximal effect.
SMILES,ELG1 genotox,ELG1 DNA repair,SMN2 splice enh,FLuc modulator,NPC1 promoter act,Rab9 promoter act
COc1ccc2oc(=O)c(-c3nc4ccc(C)cc4[nH]3)cc2c1,x,x,x,-3%,x,x
CN(C(=O)CS(=O)(=O)c1cccc(Cl)c1)c1ccccc1,-2%,-4%,-3%,1%,0%,1%
C(=C(c1ccccc1)c1ccccc1)c1ccccn1,3%,12%,x,1%,-3%,2%
Cc1ccc(Nc2cc(C)nn2-c2nc(C)cc(C)n2)cc1,-2%,15µM*,-40%,-2%,-4%,-13%
COCCN(C(=O)CCC(=O)Nc1cc(C)on1)C(C(=O)NC1CCCC1)c1ccccc1C (stereo not drawn),1%,6%,x,2%,-2%,2%
CCC(=O)Nc1cccc(NC(=S)NC(=O)c2cccc(C)c2)c1,u,u,11µM*,u,3.2µM*,1.6µM*
CC(C)NC(=O)c1cc(-c2ccc3c(c2)OCO3)on1,u,u,x,3.8µM*,0.56µM*,0.63µM*
COc1ccc(C2=NN3C(C2)c2ccccc2OC32C(=O)N(C)c3ccccc32)cc1 (stereo not drawn),15µM*,u,4%,11µM*,3%,4%
CCCc1cc(C(=O)Nc2ccccc2SC)no1,u,u,u,u,17%,u
Cc1cc(NS(=O)(=O)c2ccc3nc(-c4ccccc4)[nH]c3c2)ccc1Br,x,x,-7%,u,x,x
CCN(CCCNC(=O)CNC(=O)c1nn(-c2ccc(OC)cc2)c(=O)c2ccccc12)c1cccc(C)c1,-16%,-24%,x,-2%,-7%,4%
Cc1ccc(C2NC(=S)NC3=C2C(=O)CC(C)(C)C3)cc1 (stereo not drawn),0%,4%,22%,7%,-4%,1%
CCOc1ccc2nc(NC(=O)CS(=O)(=O)c3ccc(C)cc3)sc2c1,13%,-7%,9%,21µM*,6%,1%
C/C(=N/NC(=O)c1ccoc1C)C12CC3CC(CC(C3)C1)C2,u,u,-3%,u,1%,4%
O=C(OCc1cccc(F)c1)c1ccc2c(c1)-c1ccccc1C2=O,11%,u,-3%,-16%,20%,14%
COC(=O)C1=C(C)NC(=O)/C1=C\c1cc(C)n(-c2c(C)cccc2C)c1C,7%,-15%,-41%,-3%,-2%,5%
Cc1ccccc1CNC(=O)Nc1cccs1,8%,u,15%,21µM*,29%,25%
COc1ccc(C2=Nc3cccc4cccc(c34)N2)cc1,0%,15%,4%,5.4µM*,5%,-26%
Cc1ccc(S(=O)(=O)N2CCN(C(=O)COC(=O)C3CCC3)CC2)cc1,1%,9%,x,2%,-1%,-1%
COc1ccc(CNC(=O)/C=C/c2cc([N+](=O)[O-])ccc2OC(F)F)cc1OC,-1%,21µM*,-14%,2%,-2%,1%
Cc1c(Nc2nc(-c3ccc(Cl)cc3)cs2)c(=O)n(-c2ccccc2)n1C,-2%,-5%,-19%,2%,1%,0%
COc1cc(-c2nc(-c3cccc(C)c3)no2)cc(OC)c1OC,1%,18µM*,29%,u,8%,5%
Cc1cc(C(=O)COC(=O)c2cccn2C)c(C)n1Cc1ccco1,0.41µM*,u,u,0.6µM*,0.79µM*,0.63µM*
COc1cccc(CNC(=O)CCC2CCCN(c3cc(C)nc(N)n3)C2)c1 (stereo not drawn),-2%,2%,x,-2%,-3%,0%
COc1cccc(-c2ccc(NC(=O)C3CCCN(Cc4cnn(C(C)C)c4)C3)cc2)c1 (stereo not drawn),-17%,-3%,x,-3%,-11%,-3%
CS(=O)(=O)N(CC(=O)O)c1cc(C(F)(F)F)ccc1Cl,-1%,30%,x,-2%,-1%,4%
Brc1ccccc1-c1nnc(COc2cccc3cccnc23)o1,15%,u,u,u,2%,-3%
